RGS4 inh – blocks human RGS4-accelerated GTP hydrolysis; P49798; Transcreener GDP fluorescence polarization, RGS4-accelerated GTP hydrolysis; Potency, µM (doses to about 114 µM), actives largely listed as inhibitors; 390,000 compounds, 0.039% hits; AID 504845; further: nearly all actives have a fitted effect of over 75% in size
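MLSMR compounds (23 nl, pin-transferred) preincubated 10 min at room temperature with a 500nM (2x) first reagent, then RGS4 at 900nM (2x) plus Transcreener GDP mix added; fluorescence polarization (620/688 nm) read before and after 90 min at 30 °C.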
Mito fusion act – blocks mitochondrial division or promotes mitochondrial fusion; Potency, µM (highest dose often 46.1 µM), most hits filed as activators; S. cerevisiae fusion-defective mutant growth rescue, CellTiterGlo 48 h; 320,000 compounds, 0.23% hits; further: nearly all actives have a fitted effect of over 45% in size
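Luminescent cell viability in 1536-well qHTS format served as the measure of rescued growth in ts fusion-mutant S. cerevisiae cultured on non-fermentable YPEG for 48 hours at 37C.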
mIDH1 inhibitor – inhibitors of human mutant IDH1 R132H; O75874; IDH1-R132H enzyme, NADPH consumption, diaphorase/resazurin fluorescence; Potency, µM (top dose mostly 76.6 µM), hits mostly inhibitors; 390,000 compounds, 0.093% hits; AID 602179; further: nearly all actives have a fitted effect of over 65% in size
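IDH1-R132H (0.5 ug/mL dispensed) in pH 7.5 Tris buffer was preincubated 30 min with compound, then given a substrate mix of 0.016 mM NADPH and 2 mM alpha-KG for 80 min at room temperature; remaining NADPH was read by diaphorase/resazurin fluorescence.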
LDHA block – blocks human lactate dehydrogenase A; P00338; purified LDHA, NADH/diaphorase-resazurin fluorescence; active compounds read low; activity change, % (values are at about 110 or 230 µM); 480,000 compounds, 0.15% hits; AID 1347041; in the data active means activity change below about -30%; inconclusive means mostly about -25% to -30%
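LDH5 2 nM; NADH 0.06 mM, pyruvate 0.2 mM; 200 mM Tris pH 7.4, EDTA, Tween-20; 5 min RT. Detection: diaphorase 0.133 mg/mL + resazurin 37 µM, fluorescence ex540/em590 at 0 and 20 min; normalized to enzyme-free and DMSO wells.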
ClpP mod – qHTS Assay for Activators of ClpP | purified B. subtilis ClpP, FRET peptide cleavage, 20 min | Potency, µM (highest dose often 57.5 µM) | 340,000 compounds, 1.9% hits; active means well fitted falling curve with a large enough effect; inconclusive means small, poorly fitted or top-dose-only effect; inactive means no such curve, though single readings can be large or run the other way; further: the source files actives as falling curves though it sought activators and does not explain the sign; nearly all actives have a fitted effect of over 65% in size
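Purified B. subtilis ClpP, 10 microg/mL final in Tris/HCl pH8 with KCl, BSA, glycerol and Tween-20, cleaved an Abz/nitrotyrosine-quenched decapeptide. Fluorescence (ex 320, em 430) was read at 0 and 20 min at room temperature. Delta was normalized to 5.8 microM ADEP and DMSO/no-enzyme controls.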
ASM inhibitor – blocks human secretory acid sphingomyelinase; P17405; Potency, µM (top dose mostly 57.5 µM), most hits filed as inhibitors; placental ASM, HMU-PC fluorogenic substrate, 60 min; 340,000 compounds, 0.006% hits
Target sequence (P17405 47-631 limits assumed): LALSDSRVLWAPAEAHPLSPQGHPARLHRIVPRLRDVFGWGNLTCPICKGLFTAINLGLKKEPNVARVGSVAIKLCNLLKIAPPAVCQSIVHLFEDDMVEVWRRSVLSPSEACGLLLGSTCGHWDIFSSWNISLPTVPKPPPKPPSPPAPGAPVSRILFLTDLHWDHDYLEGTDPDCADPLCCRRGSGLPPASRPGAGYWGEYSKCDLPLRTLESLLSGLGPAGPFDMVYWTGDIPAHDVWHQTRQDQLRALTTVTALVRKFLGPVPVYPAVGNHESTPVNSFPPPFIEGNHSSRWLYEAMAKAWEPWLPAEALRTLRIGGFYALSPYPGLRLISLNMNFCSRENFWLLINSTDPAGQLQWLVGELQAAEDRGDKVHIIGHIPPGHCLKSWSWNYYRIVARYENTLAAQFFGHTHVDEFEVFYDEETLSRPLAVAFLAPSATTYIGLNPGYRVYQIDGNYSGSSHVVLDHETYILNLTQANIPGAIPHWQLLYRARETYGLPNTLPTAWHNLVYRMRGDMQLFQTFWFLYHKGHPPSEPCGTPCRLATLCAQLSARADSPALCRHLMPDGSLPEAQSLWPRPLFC
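Human placenta-derived ASM preincubated with compound 10 min at room temperature, then reacted with 9 uM (final) fluorogenic HMU-PC substrate for 60 min at 37 C. Stop solution raises pH to 10; fluorescence read at Ex 386/Em 447 nm.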
IDH1 autofl – counter-screen for mutant IDH1 inhibitors: fluorescence interference | AID 623980 | 750 tested, under 10 active | inhibition of signal, % at 51.2 µM | shares compounds with mIDH1 inhibitor | Resorufin detection reagent fluorescence interference, cell-free
WT IDH1 inh – inhibits human wild-type IDH1, mutant selectivity check; WT IDH1 enzyme, NADPH diaphorase/resazurin fluorescence; 750 compounds, 9% hits; AID 623995; shares compounds with mIDH1 inhibitor; Potency, µM (highest dose often 115 µM), most hits filed as inhibitors; further: nearly all actives have a fitted effect of over 55% in size
mIDH1 confirm – mutant IDH1 (human) inhibition, confirmed | 750 compounds, 83% hits | IDH1 R132H enzyme, NADPH diaphorase/resazurin fluorescence | Potency, µM (series often up to 76.6 µM), most hits filed as inhibitors | shares compounds with mIDH1 inhibitor | AID 624002; further: nearly all actives have a fitted effect of over 50% in size
Of the large screens only hits and unclear results are named; the others gave an inactive call (follow-up assays come after a bar, where shown). Only a selection was taken, and hits are over-represented in it overall. Unless noted, the call rests on the fitted dose curve; in most records, active means well fitted curve in the direction sought with a large enough effect; inconclusive means small, poorly fitted or top-dose-only effect, or another doubt; inactive means no such curve, though single readings can be large; an effect the other way counts as inactive or inconclusive.

COc1cc2cnc(-c3ccccc3)c(-c3ccc(C(F)(F)F)cc3)c2cc1OC	Mito fusion act inconclusive, mIDH1 inhibitor inconclusive, ClpP mod inconclusive, ASM inhibitor inconclusive | IDH1 autofl inactive | WT IDH1 inh inactive | mIDH1 confirm 16µM
N#Cc1ccccc1NC(=O)CN(Cc1ccco1)C1CCS(=O)(=O)C1 (stereo not drawn)	none (no result: RGS4 inh, Mito fusion act, mIDH1 inhibitor, ClpP mod, ASM inhibitor)
Cn1c2ccccc2c2ccc3c(c21)C(=O)C=CC3=O	RGS4 inh inconclusive, mIDH1 inhibitor 23µM (no result: Mito fusion act) | IDH1 autofl inactive | WT IDH1 inh inactive | mIDH1 confirm 10µM
Cc1sc2nc(CN3CCCCC3)nc(Sc3nnnn3C)c2c1C	none (no result: RGS4 inh, Mito fusion act, mIDH1 inhibitor, ClpP mod, ASM inhibitor)
Cc1cc(NC(=O)CCC(=O)N(c2cccnc2)C(C(=O)NC2CCCC2)c2ccccc2)no1 (stereo not drawn)	mIDH1 inhibitor inconclusive | IDH1 autofl inactive | WT IDH1 inh inactive | mIDH1 confirm inconclusive
CCCCCCc1cc2c3c(c(=O)oc2cc1OCC(=O)OC(C)C)CCCC3	none (no result: RGS4 inh, Mito fusion act, mIDH1 inhibitor, ClpP mod, ASM inhibitor)
CN(c1ccccc1)c1ccc(/C=C/[N+](=O)[O-])cc1	RGS4 inh inconclusive, mIDH1 inhibitor 29µM (no result: ClpP mod) | IDH1 autofl inactive | WT IDH1 inh 71µM | mIDH1 confirm 22µM
O=C(/C=C/c1ccc(Cl)cc1)c1ccc([N+](=O)[O-])o1	mIDH1 inhibitor 11µM | IDH1 autofl inactive | WT IDH1 inh inconclusive | mIDH1 confirm 8.9µM
O=C(NC(Nc1nc2ccc([N+](=O)[O-])cc2s1)(C(F)(F)F)C(F)(F)F)c1cccnc1	mIDH1 inhibitor inconclusive | IDH1 autofl inactive | WT IDH1 inh inactive | mIDH1 confirm 13µM
CCN(C(=O)c1cc2c(C)nc3ccccc3c2o1)c1cc(Cl)ccc1OC	Mito fusion act inconclusive, mIDH1 inhibitor 33µM (no result: ClpP mod) | IDH1 autofl inactive | WT IDH1 inh inactive | mIDH1 confirm 20µM
COC(=O)c1c(NC(=O)COC(=O)c2ccc(O)cc2)sc2c1CCCCC2	mIDH1 inhibitor inconclusive (no result: ClpP mod) | IDH1 autofl inactive | WT IDH1 inh inactive | mIDH1 confirm inactive
Cc1ccc(NC(=O)CSC2=C(C#N)C(c3ccco3)C3=C(CC(C)(C)CC3=O)N2)cc1 (stereo not drawn)	mIDH1 inhibitor 52µM | IDH1 autofl inactive | WT IDH1 inh inactive | mIDH1 confirm 28µM
CC(C)CCSc1nc(N2CCOCC2)c2c(c1C#N)CC(C)(C)OC2	mIDH1 inhibitor 16µM, ClpP mod inconclusive | IDH1 autofl inactive | WT IDH1 inh inactive | mIDH1 confirm 7.9µM
N#Cc1cccc(Oc2ccc(C3CCCCC3)cc2)c1C#N	none (no result: RGS4 inh, Mito fusion act, mIDH1 inhibitor, ClpP mod, ASM inhibitor)
CC(=O)Oc1c(C)cc2sc3ccccc3c(=O)c2c1C	none (no result: RGS4 inh, Mito fusion act, mIDH1 inhibitor, ClpP mod, ASM inhibitor)
CCCn1cc(S(=O)(=O)c2cc(C)ccc2C)c(=O)c2cc(F)c(N3CCCCCC3)cc21	mIDH1 inhibitor inconclusive, ClpP mod inconclusive (no result: Mito fusion act, ASM inhibitor) | IDH1 autofl inactive | WT IDH1 inh inactive | mIDH1 confirm 16µM
CSc1ccc(CN(C)C(=O)CSc2nnc(COc3ccc(Cl)cc3)n2C)cc1	none (no result: RGS4 inh, Mito fusion act, mIDH1 inhibitor, ClpP mod, ASM inhibitor)
O=C(NC(Nc1nc2ccc([N+](=O)[O-])cc2s1)(C(F)(F)F)C(F)(F)F)c1ccccc1Cl	mIDH1 inhibitor inconclusive | IDH1 autofl inactive | WT IDH1 inh inactive | mIDH1 confirm 22µM
CC(=O)C1=C(c2ccc(Cl)c(Cl)c2)N(C(C)=O)n2c(C)nnc2S1	mIDH1 inhibitor 45µM (no result: Mito fusion act, ASM inhibitor) | IDH1 autofl inactive | WT IDH1 inh inactive | mIDH1 confirm 40µM
